# Screening results: PubChem, National Center for Advancing Translational Sciences (NCATS)
# Most compounds without a hit are left out; they make up all but 2.4% or so of the library.
# D2 ag-1 = agonists of human D2 dopamine receptor (beta-arrestin); P14416; DiscoveRx PathHunter D2 beta-arrestin, luminescence, 90 min; 100% = 57 uM dopamine signal; activation, % (concentration not given with the values); 360,000 compounds, 0.084% hits; in the data active means activation above about 40%; inconclusive means between about 15% and that limit
# Target sequence (P14416 whole entry, looked up): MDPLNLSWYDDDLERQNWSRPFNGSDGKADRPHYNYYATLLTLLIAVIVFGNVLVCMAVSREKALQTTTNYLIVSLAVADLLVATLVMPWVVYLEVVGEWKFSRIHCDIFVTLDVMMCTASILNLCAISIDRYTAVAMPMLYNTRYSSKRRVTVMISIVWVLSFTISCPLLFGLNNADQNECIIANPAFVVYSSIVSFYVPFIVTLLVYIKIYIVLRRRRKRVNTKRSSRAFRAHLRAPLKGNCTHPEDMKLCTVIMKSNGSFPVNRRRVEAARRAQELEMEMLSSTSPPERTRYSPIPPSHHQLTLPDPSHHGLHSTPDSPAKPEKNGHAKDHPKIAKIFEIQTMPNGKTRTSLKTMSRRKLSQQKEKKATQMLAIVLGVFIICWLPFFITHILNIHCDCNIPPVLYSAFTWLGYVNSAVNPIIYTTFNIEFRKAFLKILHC
#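 DiscoveRx PathHunter D2 beta-arrestin cells (2,100/well) attached overnight, then compound-stimulated 90 min at 37 C in HBSS/10 mM HEPES/0.1% Tween-20 buffer; beta-galactosidase complementation read by luminescence after 1 h at ambient temperature. Dopamine 57 uM final (EC100) as control.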
# D2 ag-2 = agonists of human D2 dopamine receptor. activation, % at 2 µM. AID 485358. HEK293 T-REx D2 cells, calcium flux agonist mode. 340,000 compounds, 0.53% hits. P14416;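 active means activation over 3 SD above normal in the single-dose calcium agonist read, cut at about 30% in these data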; further: 0% is about no effect
#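 In this primary screen, compounds producing a positive calcium signal within 180 s of addition to tetracycline-induced, force-coupled HEK293 Trex D2 cells are flagged; cells are dye-loaded with a no-wash calcium kit beforehand.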
# D2 antag = D2 dopamine receptor (human) antagonism | P14416 | HEK293 TREx D2 cells, calcium flux, dopamine EC80 | inhibition, % at 10 µM | 340,000 compounds, 2% hits; in the data active means inhibition above about 30%; inactive means below that, where a call was filed; further: 0% is about no effect
#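 Calcium flux kinetic readout in an inducible HEK293 TREx D2 line plated overnight at 30 C. After 180 s compound exposure, an EC80 dopamine challenge follows with another 180 s kinetic read to detect antagonism.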
# D2 PAM-1 = potentiates the human D2 dopamine receptor allosterically; P14416; DiscoveRx D2 beta-arrestin cells, luminescence, 90 min; 100% = 57 uM dopamine signal; potentiation, % (concentration not given with the values); 360,000 compounds, 0.23% hits; AID 624464; in the data active means potentiation above about 50%; inconclusive means mostly about 30% to 49%
#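 PathHunter beta-arrestin assay in DiscoveRx D2 cells. Compounds were added with an EC20 of dopamine (50 nM final) for 90 min at 37 deg C. Luminescence was read 1 h after detection reagent, with 57 uM dopamine as the EC100 control.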
# D2 PAM-2 = positively modulates the human D2 dopamine receptor allosterically. potentiation, % at 10 µM. HEK293 T-REx D2, calcium flux, EC20 dopamine potentiation. 340,000 compounds, 0.34% hits. P14416;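 active means potentiation over 3 SD above the plate norm, cut at about 30% in these data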; further: 0% is about no effect
#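 Cells plated with tetracycline inducer and held overnight at 30 C; calcium dye loaded 30–90 min at room temperature; baseline taken, compound added and read 180 s; EC20 dopamine then added and read 180 s.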
# D3 ag = D3 receptor agonism confirmed, beta-arrestin readout | DiscoveRx D3 beta-arrestin cells, luminescence, 90 min | 2,300 compounds, 4% hits | Potency, µM (titrated, usually from 76.9 µM), for the others: at the top dose activation, actives largely listed as activators | AID 720506 | shares compounds with D2 ag-2;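 further: potency means the concentration at half of the fitted maximal effect; 100% = dopamine control response; nearly all actives have a fitted effect of over 70% in size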
# D2 ag-3 = D2 receptor agonism, beta-arrestin counterscreen; shares compounds with D2 ag-2; DiscoveRx PathHunter D2 beta-arrestin, luminescence, 90 min; response scale: percent relative to full dopamine signal; Potency, µM (highest dose often 76.9 µM), without a hit: at the top dose activation, usual class: activators; 2,300 compounds, 5.9% hits; further: potency means the concentration at half of the fitted maximal effect; % of control where 0% means no effect; nearly all actives have a fitted effect of over 70% in size
# Active calls of the source: *; ? = inconclusive; · = not tested or not shown. Unless noted, the call rests on the fitted dose curve; in most records, active means well fitted activation curve with a large enough effect; inconclusive means small, poorly fitted or top-dose-only effect; inactive means flat fitted curve, though single readings scatter.
SMILES,D2 ag-1,D2 ag-2,D2 antag,D2 PAM-1,D2 PAM-2,D3 ag,D2 ag-3
Cc1oc2c(C)c3oc(=O)c(CCC(=O)N4CCCCC4)c(C)c3cc2c1C,·,1,·,·,1,·,·
Oc1ccccc1CN1CCCC(N2CCN(c3cccc(C(F)(F)F)c3)CC2)C1 (stereo not given),3,0,-15,-2,-4,·,·
COc1ccc(C)cc1NC(=O)CCN1CCN(C/C=C/c2ccccc2)CC1,4,70*,68*,0,-25,7%,?
C/C(=N/NC(=O)c1nnn(-c2nonc2N)c1-c1ccccc1)c1ccncc1,2,2,-2,-4,-10,·,·
CCCCC(=O)Nc1ncc(S(=O)(=O)c2ccc([N+](=O)[O-])cc2)s1,?,4,-6,-8,4,·,·
CC(=O)Nc1ccc(C(=O)OCC(=O)c2cccc([N+](=O)[O-])c2)cc1,1,0,17,-7,6,·,·
O=C(CSC1=Nc2ccccc2C2=NC(Cc3ccccc3)C(=O)N12)Nc1ccccc1C(F)(F)F (stereo not given),·,-5,·,·,1,·,·
CCSc1nc(CC)c2c(c1C#N)CCCC2,-1,56*,-2,-5,-19,-4%,9%
CN(C)c1ccc2c3c(cccc13)C(=O)N(c1ccccc1)C2=O,·,8,16,·,-6,·,·
CCOC(=O)N1CCc2c(sc(N)c2C#N)C1,?,74*,58*,54*,-26,?,?
COc1ccc2[nH]c3c(=O)n4c(nc3c2c1)SCC4,5,1,11,13,-4,·,·
CCOc1ccc(-c2nnc(SCC(=O)NCc3ccc(C)cc3)nc2-c2ccc(OCC)cc2)cc1,·,0,·,·,-3,·,·
O=C(NCCN1CCN(c2ccccc2)CC1)C1CCCN(S(=O)(=O)c2cnc[nH]2)C1 (stereo not given),?,74*,76*,74*,-25,?,?
CC1CC(C)CN(CCOc2cccc(Cl)c2Cl)C1 (stereo not given),41*,88*,86*,16,-27,?,?
O=C(Nc1ccnn1C1CCN(CCCc2ccccc2)CC1)c1ccccc1Cl,?,80*,88*,13,-35,10%,?
CC(=O)c1ccc(OCCCC(=O)OCC(=O)N2CCN(S(=O)(=O)c3ccc(C)cc3C)CC2)cc1,11,·,·,-3,·,·,·
CCC(=O)c1ccc(OCC(O)CN2CCN(c3ccccn3)CC2)cc1 (stereo not given),60*,80*,74*,26,-27,0.89µM*,2µM*
O=C(CCCn1c(=S)[nH]c2ccsc2c1=O)NCCc1ccccc1,1,0,8,-12,5,·,·
CC(NC(=O)COC(=O)CSCc1ccccc1)c1ccccc1 (stereo not given),0,-1,2,-35,3,·,·
COc1ccc(-c2nnc(SCC(=O)Nc3ccc(C)c(C)c3)s2)cc1,·,·,·,·,-10,·,·
OC(C#CCN1CCCC1)(c1ccccc1)c1cccnc1 (stereo not given),-2,2,-1,-17,-10,·,·
COc1ccccc1N(C(=O)c1ccco1)C(C(=O)NC1CCCCC1)c1cc(OC)c(OC)c(OC)c1 (stereo not given),2,-2,-8,-2,3,·,·
COCC1CCN(C(=O)c2ccc3oc(CCCc4ccccc4)nc3c2)C1 (stereo not given),-2,1,4,14,44*,·,·
O=C(CNc1ccc(Cl)c(C(F)(F)F)c1)N1CCN(S(=O)(=O)c2ccccc2)CC1,-1,·,·,-7,·,·,·
C[C@H](CO)N1C[C@H](C)[C@@H](CN(C)Cc2ccc(-c3ccccc3)cc2)Oc2c(NS(=O)(=O)c3cn(C)cn3)cccc2C1=O,0,·,·,-1,·,·,·
SMILES,D2 ag-1,D2 ag-2,D2 antag,D2 PAM-1,D2 PAM-2,D3 ag,D2 ag-3
C#CCOCCOCCOCCNc1nc(N2CCN(C(=O)[C@H]([C@@H](C)CC)n3cc(CCCN=C(N)N)nn3)CC2)nc(N2CCN(C(=O)[C@H](CCCCN)n3cc(CCCC)nn3)CC2)n1,-3,0,5,-10,2,·,·
Cc1ccc2nc(N3C(=O)C(O)=C(C(=O)c4ccco4)C3c3ccc(O)cc3)sc2c1 (stereo not given),·,0,-17,·,-8,·,·
CCCCN(CC)CCCNC(=O)CC1Nc2ccccc2NC1=O (stereo not given),9,75*,40*,-7,-14,-1%,2%
COc1ccc([N+](=O)[O-])cc1NC(=O)CCCOc1ccccc1,-3,0,2,-19,-35,·,·
COc1ccc(CN=Cc2[nH]c3ccc(Br)c(Cl)c3c2O)cc1,5,51*,43*,-2,-14,29%,28%
O=C(c1ccco1)N1CCN(Cc2csc(-c3ccccc3Cl)n2)CC1,0,41*,14,-37,-25,-3%,7%
CCOc1ccc(-c2nc(SCC(=O)NCCCOC)c(-c3ccccc3)[nH]2)cc1,·,·,·,·,22,·,·
Cc1nc(-n2nc(C)c(Cc3ccccc3Cl)c2C)sc1C(=O)Nc1ccccc1F,·,1,·,·,11,·,·
O=C(CCCCCNC(=O)c1ccccc1Br)N=Nc1c(O)[nH]c2ccccc12,6,28,5,-7,7,-2%,5%
O=C(c1ccco1)N1CCN(CCOCCOc2cccc3ccccc23)CC1,?,66*,77*,20,-18,7.9µM*,25µM*
O=C(NCc1ccccc1)c1nncc(-c2ccccc2)n1,-5,0,9,-15,-2,2%,-4%
Cc1nc(-c2cccc(NC(=O)Nc3ccc([N+](=O)[O-])cc3)c2)no1,·,5,·,·,·,·,·
Cn1nc(C(F)(F)F)c(C#N)c1N1CCN(c2ccccn2)CC1,0,11,-33,-3,-1,12%,17%
CCOCCCNC(=O)Cc1ccc(F)cc1,·,1,2,·,-8,·,·
O=C(O)c1nn(CCOc2cccc(Cl)c2)c(=O)c2ccccc12,-3,0,-4,1,1,·,·
COC(=O)c1ccc(NC(=O)CSc2ccc(-c3sc(-c4ccccc4)nc3C)nn2)cc1,·,0,·,·,1,·,·
Cc1cccc(C(=O)NC(=S)NNC(=O)Cc2ccccc2)c1,-7,37*,7,18,-3,-9%,-9%
O=C(OCCN1C(=O)c2cccc3c(N4CCOCC4)ccc(c23)C1=O)c1ccc(Cl)cc1,-2,70*,4,-22,-2,5%,1%
